“And” between values parts separate entries of the source, which are not always exact repeats. Identical values can stand only once. This is part of a sample that, as a whole, favours compounds with a hit. Of some 83,000 tested, about 20% had one in any assay.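 Step 1: grow cells in 96-well plates. Step 2: add test compound at a single concentration. Step 3: incubate 48 h. Step 4: record percent growth.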 The source made the active and inactive calls. How the source made its calls: active means growth percent below 10; inactive means the rest.

Some test systems named below: SR leukemia; RPMI-8226 leukemia; OVCAR-8 ovarian; OVCAR-5 ovarian; OVCAR-4 ovarian; SK-OV-3 ovarian; IGROV1 ovarian; OVCAR-3 ovarian; HS 578T breast; NCI/ADR-RES ovarian.
Common to all, as to assay: NCI-60 one-dose screen, 48 h (100 = growth as untreated, 0 = no growth, -100 = all killed)
Holding throughout (conditions): 10 µM unless noted

In the case of `O=S(=O)(Nc1ccc(F)cc1)c1ccc(-c2cnc(C3CC3)o2)cc1`, the growth in the experiment with SR leukemia was 11.6% (inactive); with RPMI-8226 leukemia it was 17.2% (inactive); with OVCAR-8 ovarian, 30.4% (inactive); in the experiment with OVCAR-5 ovarian, 59.1% (inactive); with OVCAR-4 ovarian, 69.9% (inactive); with SK-OV-3 ovarian it was 39.7% (inactive). For the same compound, the growth in the experiment with IGROV1 ovarian was 37.9% (inactive); with OVCAR-3 ovarian, 10.2% (inactive); in the experiment with HS 578T breast, 14.1% (inactive); in the experiment on NCI/ADR-RES ovarian, -0.888% (active).
With `O=C(Cc1ccc(F)cc1)c1ccccc1`, the growth with SR leukemia was 100% (inactive); in the experiment on RPMI-8226 leukemia, 95.9% (inactive); in the experiment with OVCAR-8 ovarian it was 104% (inactive); in the experiment on OVCAR-5 ovarian it was 122% (inactive); with OVCAR-4 ovarian, 109% (inactive); in the experiment on SK-OV-3 ovarian, 108% (inactive). Also, the growth with IGROV1 ovarian is 107% (inactive); in the experiment with OVCAR-3 ovarian, 129% (inactive); with HS 578T breast it was 94% (inactive); in the experiment on NCI/ADR-RES ovarian it was 108% (inactive).
As for `COc1ccccc1/C=C/C(=O)/C=C/c1ccccc1OC`, the growth is 16.2% (inactive) and 7.78% (active) with SR leukemia; 7.24% (active) and 1.3% (active) with RPMI-8226 leukemia; -25.9% (active) and 16.5% (inactive) with OVCAR-8 ovarian; -15.7% (active) and -6.94% (active) with OVCAR-5 ovarian; 20.6% (inactive) and 13% (inactive) in the experiment with OVCAR-4 ovarian; 5.47% (active) and 14.6% (inactive) in the experiment with SK-OV-3 ovarian. Moreover, the growth in the experiment with IGROV1 ovarian was -53.8% (active) and -46.1% (active); in the experiment on OVCAR-3 ovarian, -29.1% (active) and -36.7% (active); with HS 578T breast, -0.48% (active) and 50.4% (inactive); with NCI/ADR-RES ovarian, -2.31% (active) and 18.6% (inactive).
For the compound `C=C(c1ccc(C(=O)O)cc1)c1cc2c(cc1C)C(C)(C)CCC2(C)C`, the growth is 46.1% (inactive) and 84.9% (inactive) in the experiment on SR leukemia; 2.66% (active) and 61% (inactive) in the experiment with RPMI-8226 leukemia; 77% (inactive) and 80.6% (inactive) in the experiment with OVCAR-8 ovarian; 91% (inactive) and 79.7% (inactive) with OVCAR-5 ovarian; 95.4% (inactive) and 86.9% (inactive) in the experiment with OVCAR-4 ovarian; 88.7% (inactive) and 77.8% (inactive) with SK-OV-3 ovarian. The growth in the experiment with IGROV1 ovarian is 98.9% (inactive) and 79.8% (inactive); in the experiment on OVCAR-3 ovarian it was 88.8% (inactive) and 82.6% (inactive); with HS 578T breast, 126% (inactive) and 68.1% (inactive); in the experiment on NCI/ADR-RES ovarian it was 71.9% (inactive) and 72.9% (inactive).
`CCOC(=O)N(O)c1ccc(/C=C/c2ccccc2)cc1`: the growth in the experiment with SR leukemia was 66.7% (inactive); in the experiment on RPMI-8226 leukemia it was 62.2% (inactive) and 49.3% (inactive); in the experiment on OVCAR-8 ovarian, 76.7% (inactive) and 37.1% (inactive); in the experiment with OVCAR-5 ovarian it was 18.9% (inactive) and 3.82% (active); in the experiment with OVCAR-4 ovarian it was 55.8% (inactive) and 43.5% (inactive); in the experiment with SK-OV-3 ovarian, 94.1% (inactive) and 92.6% (inactive). Also, the growth in the experiment with IGROV1 ovarian is 8.91% (active) and 1.54% (active); in the experiment with OVCAR-3 ovarian, 34% (inactive) and 28% (inactive); with HS 578T breast it was 94.4% (inactive) and 112% (inactive); in the experiment on NCI/ADR-RES ovarian, 74.7% (inactive) and 63.2% (inactive).
As to `Cc1nc2sc(C(=O)Nc3cccc4ncccc34)c(N)c2cc1C(C)O` (stereo not given), the growth was 22.4% (inactive) with SR leukemia; 75.8% (inactive) in the experiment on RPMI-8226 leukemia; 86.6% (inactive) with OVCAR-8 ovarian; 96.5% (inactive) in the experiment with OVCAR-5 ovarian; 91.3% (inactive) with OVCAR-4 ovarian; 69.9% (inactive) in the experiment with SK-OV-3 ovarian. Besides, the growth in the experiment on IGROV1 ovarian was 74.4% (inactive); in the experiment on OVCAR-3 ovarian, 54.6% (inactive); with HS 578T breast it was 63.6% (inactive); in the experiment on NCI/ADR-RES ovarian it was 88% (inactive).
Turning to `CCCCC1=C(Br)C(=O)c2nc(C)ccc2C1=O`, the growth in the experiment on SR leukemia is 21.8% (inactive); in the experiment on RPMI-8226 leukemia, 58.5% (inactive); with OVCAR-8 ovarian, 88.3% (inactive); with OVCAR-5 ovarian it was 102% (inactive); in the experiment with OVCAR-4 ovarian it was 75.5% (inactive); with SK-OV-3 ovarian, 95% (inactive). Also, the growth in the experiment on IGROV1 ovarian is 83.9% (inactive); in the experiment on OVCAR-3 ovarian it was 48.5% (inactive); in the experiment on HS 578T breast, 90.9% (inactive); in the experiment with NCI/ADR-RES ovarian it was 100% (inactive).
In the case of `O=c1c(/C=C/c2ccco2)nnc2sc(Nc3ccc(Cl)cc3)nn12`, the growth is 96% (inactive) in the experiment on SR leukemia; 101% (inactive) in the experiment with RPMI-8226 leukemia; 101% (inactive) with OVCAR-8 ovarian; 97.1% (inactive) in the experiment on OVCAR-5 ovarian; 90.7% (inactive) in the experiment with OVCAR-4 ovarian; 86.4% (inactive) in the experiment on SK-OV-3 ovarian. Besides, the growth was 68.8% (inactive) in the experiment with IGROV1 ovarian, 106% (inactive) with OVCAR-3 ovarian, 91% (inactive) in the experiment with HS 578T breast and 102% (inactive) in the experiment on NCI/ADR-RES ovarian.
For `COC1=CC(c2ccc[nH]2)=N/C1=C\c1[nH]c(C)c(C(=O)Oc2ccccc2)c1C`, the growth was 6.67% (active) with SR leukemia; -13.4% (active) in the experiment with RPMI-8226 leukemia; -13.8% (active) in the experiment with OVCAR-8 ovarian; -41.5% (active) in the experiment on OVCAR-5 ovarian; -48.8% (active) with OVCAR-4 ovarian; 1.25% (active) with SK-OV-3 ovarian. In addition, the growth in the experiment with IGROV1 ovarian was -35.4% (active); in the experiment on OVCAR-3 ovarian, -39.7% (active); with HS 578T breast, -27.5% (active); in the experiment with NCI/ADR-RES ovarian, -3.96% (active).
Regarding `COc1ccc(-c2ccc(-c3ccc(C(=N)N)cn3)o2)cc1Cl`, the growth with SR leukemia is -28.3% (active); with RPMI-8226 leukemia, -35.5% (active); with OVCAR-8 ovarian it was 12.3% (inactive); in the experiment with OVCAR-5 ovarian it was 68.6% (inactive); in the experiment with OVCAR-4 ovarian, 38.8% (inactive); in the experiment on SK-OV-3 ovarian, 84.8% (inactive). The growth with IGROV1 ovarian is 68.7% (inactive); with OVCAR-3 ovarian, -13.2% (active); in the experiment with HS 578T breast, 59.1% (inactive); in the experiment on NCI/ADR-RES ovarian, 82.8% (inactive).
Turning to `O=C(N=Nc1c(O)[nH]c2ccccc12)Nc1ccccc1Cl`, the growth was 77.1% (inactive) in the experiment with SR leukemia; 84.8% (inactive) in the experiment with RPMI-8226 leukemia; 97.5% (inactive) in the experiment on OVCAR-8 ovarian; 93.6% (inactive) with OVCAR-5 ovarian; 71% (inactive) in the experiment with OVCAR-4 ovarian; 94.4% (inactive) in the experiment with SK-OV-3 ovarian. Further, the growth was 65.3% (inactive) with IGROV1 ovarian, 101% (inactive) in the experiment with OVCAR-3 ovarian, 89.4% (inactive) in the experiment on HS 578T breast and 93% (inactive) with NCI/ADR-RES ovarian.

These data come from PubChem BioAssay (NCI).
